Data on ten compounds can be found in publication PMC5540273 (PLoS ONE, 2017).

Test systems include RIPK5; ROCK1; ROCK2; ROS1; S6K1; SBK1; SGK2; SGK3.
Holding throughout (conditions): concentration: 1 μM, replicates: in singlicate; n = 1
The subject of assay [1] is RPS6KA4(Kin.Dom.1-N-terminal).
Assay [2] concerns RPS6KA4(Kin.Dom.2-C-terminal).
For assay [3], the system named is RPS6KA5(Kin.Dom.1-N-terminal).
For assay [4], the system named is RPS6KA5(Kin.Dom.2-C-terminal).
In assay [5] the test system is T1, RSK1(Kin.Dom.1-N-terminal).
T1 construct: gene RPS6KA1

The subject of assay [6] is T2, RSK1(Kin.Dom.2-C-terminal).
T2 construct: gene RPS6KA1

Assay [7] relates to T3, RSK2(Kin.Dom.1-N-terminal).
T3 construct: gene RPS6KA3

Assay [8] relates to T4, RSK2(Kin.Dom.2-C-terminal).
T4 construct: gene RPS6KA3

In assay [9] the test system is T5, RSK3(Kin.Dom.1-N-terminal).
T5 construct: gene RPS6KA2

Assay [10] deals with T6, RSK3(Kin.Dom.2-C-terminal).
T6 construct: gene RPS6KA2

The subject of assay [11] is T7, RSK4(Kin.Dom.1-N-terminal).
T7 construct: gene RPS6KA6

Assay [12] deals with T8, RSK4(Kin.Dom.2-C-terminal).
T8 construct: gene RPS6KA6
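Also: KINOMEscan kinase panel screen.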

Take `O=C(Nc1cccc(-c2nn3ncccc3c2-c2ccnc(Nc3cccc(C(F)(F)F)c3)n2)c1)c1c(F)cccc1F` [GSK299495]: the “%Inh” value stood at 0% in the assay on RIPK5; 12% in the assay on ROCK1; 16% in the assay on ROCK2; 0% in the assay on ROS1; 2% in assay [1]; 0% in assay [2]. Also, the “%Inh” value in assay [3] is 23%; in assay [4], 5%; in assay [5], 97.4%; in assay [6], 0%; in [7] it was 22%; in [8], 0%. Also, the “%Inh” value in assay [9] was determined as 31%; in assay [10], 5%; in assay [11], 0%; in [12], 0%; in the assay with S6K1, 0%; with SBK1, 11%. The “%Inh” value in the assay on SGK2 was determined as 2%; in the assay with SGK3 it was 0%.

With `COc1cc2c(cc1OCCN1CCN(C)CC1)ncc1c3ccc(C#N)cc3[nH]c21`, the “%Inh” value in the assay with RIPK5 came out at 33%; in the assay on ROCK1, 98.1%; in the assay on ROCK2 it was 99.4%; in the assay on ROS1, 0%; in [1], 0%; in assay [2], 0%. The “%Inh” value came to 0% in assay [3]; 71% in assay [4]; 0% in [5]; 26% in [6]; 61% in assay [7]; 42% in [8]. Moreover, the “%Inh” value in [9] is 33%; in [10], 47%; in [11], 67%; in assay [12] it was 44%; in the assay on S6K1 it was 53%; with SBK1, 72%. Further, the “%Inh” value stood at 43% in the assay on SGK2 and 19% with SGK3.

With `N#Cc1ccc(-c2cc(-c3c[nH]nc3-c3ccccn3)ccn2)cc1` [GW693028], the “%Inh” value in the assay on RIPK5 worked out at 0%; in the assay on ROCK1, 28%; with ROCK2, 3%; with ROS1, 0%; in assay [1], 5%; in assay [2], 0%. Moreover, the “%Inh” value is 19% in assay [3]; 10% in [4]; 13% in assay [5]; 0% in assay [6]; 0% in assay [7]; 24% in assay [8]. For the same compound, the “%Inh” value is recorded as 0% in assay [9]; 0% in assay [10]; 0% in [11]; 28% in [12]; 4% in the assay on S6K1; 4% in the assay with SBK1. Also, the “%Inh” value in the assay on SGK2 and with SGK3 was 0% throughout.

Take `NS(=O)(=O)CCc1cccc(Nc2nccc(-c3c(-c4cccc(NC(=O)c5c(F)cccc5F)c4)nn4ccccc34)n2)c1` [GSK336735]: the “%Inh” value with RIPK5 is listed as 10%; with ROCK1, 24%; in the assay on ROCK2, 0%; with ROS1, 79%; in [1], 53%; in [2] it was 0%. The “%Inh” value was 63% in assay [3]; 6% in assay [4]; 100% in assay [5]; 0% in assay [6]; 15% in [7]; 0% in assay [8]. In addition, the “%Inh” value in assay [9] turned out to be 45%; in assay [10] it was 0%; in assay [11], 0%; in assay [12], 2%; in the assay with S6K1, 20%; in the assay on SBK1 it was 27%. Also, the “%Inh” value in the assay on SGK2 came to 0%; in the assay on SGK3, 3%.

Turning to `c1ccc(-c2n[nH]cc2-c2ccnc3ccccc23)nc1` [GW271431], the “%Inh” value with RIPK5 was 0%; in the assay on ROCK1, 0%; in the assay on ROCK2, 0%; with ROS1, 28%; in assay [1] it was 11%; in assay [2], 0%. Also, the “%Inh” value worked out at 9% in assay [3]; 4% in assay [4]; 21% in [5]; 12% in assay [6]; 0% in assay [7]; 0% in assay [8]. Also, the “%Inh” value in [9] is reported as 0%; in [10], 0%; in [11] it was 0%; in [12] it was 48%; in the assay with S6K1, 1%; in the assay with SBK1, 9%. Further, the “%Inh” value is reported as 6% in the assay with SGK2 and 10% in the assay with SGK3.

On to `C[C@@H](Oc1cc(-n2cnc3ccc(NC(=O)NC(C)(C)C)cc32)sc1C(N)=O)c1ccccc1Cl` [GSK346294], for which the “%Inh” value with RIPK5 is given as 10%; in the assay on ROCK1, 4%; with ROCK2 it was 17%; in the assay on ROS1 it was 33%; in assay [1], 11%; in assay [2] it was 0%. Further, the “%Inh” value in [3] is on record as 13%; in [4], 14%; in [5] it was 0%; in assay [6], 15%; in [7] it was 0%; in [8] it was 11%. The “%Inh” value in assay [9] worked out at 0%; in [10], 9%; in assay [11], 0%; in [12] it was 26%; in the assay with S6K1, 0%; with SBK1, 0%. The “%Inh” value with SGK2 was found to be 10%; in the assay on SGK3, 19%.

Regarding `Cc1ccc(NC(=O)c2ccnc(N3CCN(C)CC3)c2)cc1-c1ccc(C(=O)NCC2CC2)cc1` [GW775604], the “%Inh” value was determined as 0% in the assay with RIPK5; 41% in the assay on ROCK1; 0% in the assay on ROCK2; 0% in the assay with ROS1; 10% in [1]; 0% in [2]. Besides, the “%Inh” value in assay [3], in assay [4], in [5], in assay [6], in [7] and in [8] was 0% each time. Also, the “%Inh” value in assay [9] is reported as 0%; in [10] it was 15%; in assay [11] it was 0%; in assay [12] it was 7%; in the assay with S6K1 it was 9%; with SBK1, 0%. Moreover, the “%Inh” value with SGK2 and in the assay with SGK3 was 0% throughout.

Regarding `O=C1NC(=O)C(N2CCc3ccccc32)=C1c1cccc(Cl)c1` [SB-408010], the “%Inh” value in the assay with RIPK5 is 9%; with ROCK1, 0%; in the assay with ROCK2, 0%; in the assay on ROS1 it was 0%; in assay [1], 4%; in [2], 0%. The “%Inh” value in assay [3] was 9%; in assay [4], 0%; in assay [5], 0%; in assay [6], 11%; in [7], 0%; in [8] it was 0%. Moreover, the “%Inh” value in assay [9] turned out to be 10%; in [10], 21%; in assay [11] it was 35%; in assay [12], 11%; with S6K1 it was 0%; with SBK1, 5%. Further, the “%Inh” value with SGK2 and in the assay with SGK3 was 0% throughout.

With `Cc1nnc(-c2ccc3occ(-c4ccc(C(C)O)cc4)c3c2)o1` (centres unmarked), the “%Inh” value is 0% in the assay on RIPK5; 5% in the assay with ROCK1; 0% in the assay on ROCK2; 0% with ROS1; 9% in assay [1]; 25% in assay [2]. Further, the “%Inh” value in [3] worked out at 20%; in [4], 0%; in assay [5] it was 9%; in assay [6] it was 1%; in assay [7], 3%; in assay [8], 0%. Further, the “%Inh” value is on record as 0% in [9]; 3% in [10]; 19% in [11]; 7% in assay [12]; 0% with S6K1; 0% in the assay with SBK1. Besides, the “%Inh” value in the assay on SGK2 and in the assay on SGK3 was 0% in each case.

For `Cl.Nc1ncnc2occ(-c3ccc(NC(=O)Nc4cc(C(F)(F)F)ccc4F)cc3)c12` [SB-707548], the “%Inh” value with RIPK5 amounted to 28%; in the assay with ROCK1, 38%; in the assay with ROCK2 it was 74%; in the assay with ROS1, 50%; in [1] it was 48%; in assay [2] it was 0%. Moreover, the “%Inh” value in assay [3] was 63%; in assay [4] it was 16%; in assay [5], 18%; in [6] it was 30%; in assay [7], 25%; in assay [8], 27%. The “%Inh” value is reported as 67% in [9]; 77% in [10]; 0% in assay [11]; 39% in assay [12]; 81% in the assay with S6K1; 2% in the assay with SBK1. For the same compound, the results for the “%Inh” value in the assay on SGK2 and with SGK3 were 9% and 19%, respectively.
